Inconclusive results are not listed. Active and inactive are the calls of the source. Rule for the calls: active = hit-call score of the fitted dose curve at least 0.9, where 1 is the maximum; inconclusive = response in the unintended direction; inactive = score below 0.9.
Target: rat Vasoactive Intestinal Peptide Receptor (VIP), Non-selective Binding, Vipr1 (gene 24875) (UniProt P30083)
Test: NVS_GPCR_rVIP_NonSelective: NovaScreen (NVS) G Protein-Coupled Receptor Assay for rat Vasoactive Intestinal Peptide Receptor (VIP), Non-selective Binding
Description: NVS_GPCR_rVIP_NonSelective is a biochemical, single-readout assay that uses extracted gene-proteins from Rat forebrain membranes in a tissue-based cell-free assay. Measurements were taken 1 hour after chemical dosing in a 96-well plate.NVS_GPCR_rVIP_NonSelective is one of one assay component(s) measured or calculated from the NVS_GPCR_rVIP_NonSelective assay. It is designed to make measurements of radioligand binding, a form of binding reporter, as detected with scintillation counting signals by Filter-based radiodetection technology.Data from the assay component NVS_GPCR_rVIP_NonSelective was analyzed into 1 assay endpoint. This assay endpoint, NVS_GPCR_rVIP_NonSelective, was analyzed in the positive analysis fitting direction relative to DMSO as the negative control and baseline of activity. Using a type of binding reporter, loss-of-signal activity can be used to understand changes in the binding as they relate to the gene Vipr1. Furthermore, this assay endpoint can be referred to as a primary readout, because the performed assay has only produced 1 assay endpoint. To generalize the intended target to other relatable targets, this assay endpoint is annotated to the gpcr intended target family, where the subfamily is secretin receptor.
Binding assays used specific radioligands (tritiated, iodinated) with non-radioactive competitive displacement ligands in agonist or antagonist protocols (as indicated) and various reference compounds and inhibitors to titrate specific binding to receptors and transporters. Most enzyme assays (CYPs, kinases, phosphatases, proteases, HDACs) used recombinant protein and specific substrates (fluorescence mostly, some colorimetric and radioactive) and inhibitors, followed by a biochemical separation of substrate and product. All assays for the biochemical HTS were initially run in duplicate at a single concentration (10 uM for CYP450 assays and 25 uM for all others). Assay-chemical combinations meeting a pre-defined threshold (e.g., 30% inhibition and other criteria defined below) were then run in singleton concentration-response format with maximum concentration of 20 uM for CYPs and 50 uM for all others. Each assay was run with positive and negative controls, and concurrent controls on every plate. The follow-up (secondary) screen tested active chemical-pairs in concentration series, as well as a few additional assays not tested in the primary screen, some selected negative inactives, and several cases re-run in the concentration series for confirmatory purposes.

Sequence of rat Vasoactive Intestinal Peptide Receptor (VIP), Non-selective Binding, Vipr1 (gene 24875) (P30083 whole entry, looked up): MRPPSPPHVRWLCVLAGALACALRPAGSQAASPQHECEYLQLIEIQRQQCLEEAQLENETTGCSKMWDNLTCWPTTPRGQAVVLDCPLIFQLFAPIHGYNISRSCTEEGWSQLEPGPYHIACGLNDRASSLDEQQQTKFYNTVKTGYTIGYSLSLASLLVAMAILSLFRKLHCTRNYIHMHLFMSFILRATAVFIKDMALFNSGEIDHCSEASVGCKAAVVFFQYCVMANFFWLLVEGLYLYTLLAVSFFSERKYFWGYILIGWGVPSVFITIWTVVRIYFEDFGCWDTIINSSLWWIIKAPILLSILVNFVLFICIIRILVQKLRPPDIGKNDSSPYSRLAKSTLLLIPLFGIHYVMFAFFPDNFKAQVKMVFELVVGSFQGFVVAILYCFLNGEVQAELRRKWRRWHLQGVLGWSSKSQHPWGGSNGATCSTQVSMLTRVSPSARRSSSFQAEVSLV

SMILES	AC50	outcome
CCOC(=O)O[C@H](C)OC(=O)c1ccc2c(c1)cc(C(=O)NC1CCN(C(C)C)CC1)n2Cc1cc(-c2ccc(Cl)s2)on1	23.6 µM (active)	
CN(C)C(=O)C1(N2CCCCC2)CCN(CC[C@@]2(c3ccc(Cl)c(Cl)c3)CN(C(=O)c3ccccc3)CCO2)CC1		inactive
COCC(C)OCC(C)OCC(C)O (stereo not given)		inactive
CC(=O)NC1(c2cccc(F)c2)CCN(CC[C@@]2(c3ccc(Cl)c(Cl)c3)CN(c3ccccc3)C(=O)CO2)CC1		inactive
CCCCCCCCCC		inactive
NCc1cccc(C2CCN(C(=O)c3ccc(C#Cc4ccccc4F)o3)CC2)c1		inactive
CC(C)(c1ccc(O)cc1)c1ccc(O)cc1		inactive
O=C(NO)C1(NS(=O)(=O)c2ccc(Oc3ccc(F)cc3)cc2)CCOCC1		inactive
O=C(N[C@@H](c1ccccc1)[C@@H]1CCCCN1)c1cccc(C(F)(F)F)c1Cl		inactive
c1ccc(Nc2ccccc2)cc1		inactive
